# The panel holds about 79,000 compounds, 15% with a hit somewhere; the sample as a whole holds those more often. A number with no mark means an inactive call. Activity calls are given as the source filed them. No stated cut-off is given here; in the data, active means growth inhibition above about 70%; inactive means the rest.
# Tests used:
# [1] = NCI Yeast Anticancer Drug Screen. Data for the rad50 strain (AID 155);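 further: 0% = growth of vehicle-only cultures of the same strain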; conditions: S. cerevisiae rad50 strain growth inhibition, active compounds read high
# In short: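 Inhibition values express reduced yeast growth in compound-treated cultures relative to vehicle-treated controls.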
# [2] = NCI Yeast Anticancer Drug Screen. Data for the mec2-1 strain (AID 157); conditions: S. cerevisiae mec2-1 strain, active compounds read high
# In short: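 Each compound was tested on mec2-1 yeast, a strain altered in DNA damage repair or cell cycle control. Growth inhibition is reported relative to vehicle.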
# [3] = NCI Yeast Anticancer Drug Screen. Data for the sgs1 mgt1 strain (AID 161);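 further: 0% = growth of cultures given vehicle only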; conditions: S. cerevisiae sgs1 mgt1 strain, active compounds read high
# In short: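 Mutant yeast exposed to compound; growth scored against vehicle-only wells.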
# [4] = NCI Yeast Anticancer Drug Screen. Data for the cln2 rad14 strain (AID 165);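 further: 0% = growth equal to vehicle treated cultures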; conditions: S. cerevisiae cln2 rad14 strain, active compounds read high
# In short: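 Test compounds were added to cln2 rad14 yeast cultures; inhibition of growth was then determined by comparison with vehicle treatment.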
# [5] = NCI Yeast Anticancer Drug Screen. Data for the bub3 strain (AID 167); conditions: S. cerevisiae bub3 mutant strain, active compounds read high
# In short: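 Steps: expose the mutant yeast strain to compound; grow alongside vehicle-treated cultures; measure growth; express inhibition against the vehicle cultures.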
# [6] = NCI Yeast Anticancer Drug Screen. Data for the mlh1 rad18 strain (AID 175); conditions: S. cerevisiae mlh1 rad18 strain growth inhibition, active compounds read high
# In short: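 Inhibition values reflect reduced growth of mutant yeast versus vehicle-treated controls following compound exposure; the mutations affect DNA damage repair.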
# [7] = at 5.0 µM (retest, dose inferred, filed as 0.5)
# [8] = at 50.0 µM (retest, dose inferred, filed as 5.0)
Structure (SMILES),"growth inhibition [1, 7]","growth inhibition [1, 8]",growth inhibition ([1]; at 50.0 µM),"growth inhibition [2, 7]","growth inhibition [2, 8]",growth inhibition ([2]; at 50.0 µM),"growth inhibition [3, 7]","growth inhibition [3, 8]",growth inhibition ([3]; at 50.0 µM),"growth inhibition [4, 7] [%]","growth inhibition [4, 8]",growth inhibition ([4]; at 50.0 µM),"growth inhibition [5, 7]","growth inhibition [5, 8]",growth inhibition ([5]; at 50.0 µM),"growth inhibition [6, 7]","growth inhibition [6, 8]",growth inhibition ([6]; at 50.0 µM)
CCCCN(CCC(=O)O)c1ccc(/C=C\c2ccnc3ccccc23)cc1,8%,89% (active),94.2% (active),6%,89% (active),93.5% (active),21%,90% (active),95.6% (active),15,82% (active),88.7% (active),-2%,68%,96.3% (active),0%,89% (active),93% (active)
NC(N)=Nc1ccc(C(=O)Oc2c(Cl)cc([N+](=O)[O-])cc2Cl)cc1,-30%,46%,48%,-6%,28%,30.2%,4%,65%,71.1% (active),-9,32%,21.9%,-6%,40%,25.9%,12%,56%,32.9%
C/C(=N\NC(=S)N1CCCCCC1)c1cccc2cccnc12,-3%,14%,94.2% (active),-5%,44%,83.9% (active),7%,30%,97.6% (active),-19,2%,94.4% (active),-4%,26%,87.5% (active),-9%,22%,86.2% (active)
COC(=O)c1ccccc1C=C(c1ccc([N+](=O)[O-])cc1)c1ccc([N+](=O)[O-])cc1,4%,94% (active),93.2% (active),-2%,99% (active),95.8% (active),4%,98% (active),96.5% (active),-11,97% (active),95.1% (active),-2%,98% (active),94.6% (active),28%,97% (active),96% (active)
CC(=O)Nc1ccc(C(=O)C(C)Br)cc1 (centres undefined),38%,99% (active),62.8%,28%,99% (active),81.8% (active),43%,99% (active),80.5% (active),24,98% (active),23.6%,30%,99% (active),66.1%,40%,99% (active),-30.8%
CCOC(=O)N1CCN(CCCCCCOc2ccc(C(C)(C)C)cc2)CC1,3%,82% (active),93.5% (active),28%,87% (active),96% (active),31%,97% (active),98.1% (active),12,61%,94.5% (active),7%,76% (active),96.7% (active),38%,97% (active),98.6% (active)
N#Cc1ncc(Cl)cc1[N+](=O)[O-],93% (active),98% (active),99.5% (active),80% (active),99% (active),99.7% (active),93% (active),99% (active),99.5% (active),59,98% (active),99.2% (active),70% (active),98% (active),99.6% (active),75% (active),98% (active),99.5% (active)
Cc1ccc(NC(=O)Cc2nc3ccccc3s2)c(C)c1,7%,99% (active),98.7% (active),9%,98% (active),99.3% (active),20%,99% (active),99.5% (active),6,91% (active),95.7% (active),29%,99% (active),99% (active),14%,99% (active),99% (active)
CCOC(=O)C(=O)CC1=Nc2ccccc2SC(c2cccc(C)c2)C1 (centres undefined),2%,81% (active),91.9% (active),-1%,98% (active),92.9% (active),7%,98% (active),99.2% (active),-2,86% (active),50%,12%,98% (active),99.1% (active),2%,97% (active),97.5% (active)
CC(=O)NC1C(=O)CC(c2ccccc2)N(C)C1c1ccccc1 (centres undefined),2%,2%,7.55%,2%,6%,6.55%,-2%,1%,25.3%,4,0%,36.1%,2%,3%,18%,1%,-7%,31.7%
C(=NCCC[Si]12OCCN(CCO1)CCO2)c1ccc(C=NCCC[Si]23OCCN(CCO2)CCO3)cc1,3%,-3%,38.1%,2%,3%,98.3% (active),-1%,-2%,1.65%,3,-4%,87.7% (active),1%,-3%,76.5% (active),3%,3%,54%
CCOC(=O)N/N=C/c1ccc(N(C)CCC#N)cc1,7%,6%,-12%,-3%,12%,-26.9%,-4%,4%,55.2%,37,17%,5.5%,22%,15%,1.1%,14%,24%,-3.6%
NNC(=S)N/N=C(\CC1OC(=O)c2ccccc21)c1ccccc1O (centres undefined),6%,-3%,80.1% (active),-12%,-17%,60.2%,22%,7%,56.1%,11,4%,32%,-9%,13%,58.1%,-43%,-27%,84.2% (active)
Nc1ncc(C(=O)c2ccccc2)cc1[N+](=O)[O-],-142%,-110%,-5.7%,-44%,-37%,21.8%,-61%,-45%,-5.95%,-56,-22%,38.9%,-76%,-58%,-2.9%,-138%,-87%,-0.8%
CCCCCCCCNc1ncnc2c1cnn2C,-2%,69%,48.6%,4%,83% (active),43%,-2%,85% (active),54.8%,-9,61%,98.8% (active),1%,87% (active),97.8% (active),18%,86% (active),49.9%
COc1ccc(C(=O)c2ccc([N+](=O)[O-])cc2)cc1,-1%,-19%,-4.55%,7%,-9%,-12.2%,3%,0%,-3.8%,-15,-47%,53.4%,9%,-17%,17.5%,13%,0%,-21.6%
O=C1C=C(Cl)C(=O)C2=C1CCCC2,10%,89% (active),95.2% (active),11%,98% (active),70.8% (active),8%,98% (active),61.1%,-1,48%,59.2%,1%,98% (active),99.2% (active),20%,98% (active),93.9% (active)
CCCC(Sc1ccccc1)c1ccccc1NC(C)=O (centres undefined),1%,31%,85.5% (active),0%,8%,58.9%,1%,26%,89.9% (active),6,33%,37%,6%,41%,45.6%,2%,15%,67.5%
